Most compounds without a hit are left out; they make up all but 12% or so of the library.
Sfp inh = qHTS Assay for Inhibitors of Bacillus subtilis Sfp phosphopantetheinyl transferase (PPTase); 4'-phosphopantetheinyl transferase ffp (Bacillus subtilis), Q9F4F7; Biochemical Sfp PPTase activity, qHTS; Potency, µM, hits mostly inhibitors; 310,000 tested, 3.5% active; AID 1490, 2009;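 also: the enzyme is Sfp with the accession as filed and its product quenches rhodamine fluorescence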
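With Hepes-Na pH 7.6 buffer containing 10 mM MgCl2, Sfp (15 nM) modified BHQ-2-YbbR (12.5 uM) using rhodamine-CoA (5 uM). Two reads 30 minutes apart at 525/598 nm yielded each well's rate.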
G9a block = qHTS Assay for Inhibitors of Histone Lysine Methyltransferase G9a | AID 504332, 2011 | 350,000 tested, 8.8% active | G9a H3K9 monomethylation, AlphaScreen, 2 h | Potency, µM (top dose mostly 102 µM), hits mostly inhibitors | Histone-lysine N-methyltransferase EHMT2 (Homo sapiens), Q96KQ7; also: nearly all actives have a fitted effect of over 75% in size
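G9a (20 nM) was preincubated 15 min with compound, then reacted 2 h at room temperature with 500 nM biotin-H3K9 peptide and 20 µM SAM. Monomethyl-H3K9 detected by AlphaScreen using anti-H3K9me1 antibody.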
JMJD2A Tudor = qHTS Assay for Inhibitors of JMJD2A-Tudor Domain; Lysine-specific demethylase 4A (Homo sapiens), O75164; AlphaScreen JMJD2A-Tudor / H3K4me3 peptide binding; Potency, µM (doses to about 114 µM), usual class: inhibitors; 390,000 tested, 4.4% active; AID 504339, 2011; also: nearly all actives have a fitted effect of over 50% in size
Target sequence (O75164 whole entry, looked up, the tested form may be a part): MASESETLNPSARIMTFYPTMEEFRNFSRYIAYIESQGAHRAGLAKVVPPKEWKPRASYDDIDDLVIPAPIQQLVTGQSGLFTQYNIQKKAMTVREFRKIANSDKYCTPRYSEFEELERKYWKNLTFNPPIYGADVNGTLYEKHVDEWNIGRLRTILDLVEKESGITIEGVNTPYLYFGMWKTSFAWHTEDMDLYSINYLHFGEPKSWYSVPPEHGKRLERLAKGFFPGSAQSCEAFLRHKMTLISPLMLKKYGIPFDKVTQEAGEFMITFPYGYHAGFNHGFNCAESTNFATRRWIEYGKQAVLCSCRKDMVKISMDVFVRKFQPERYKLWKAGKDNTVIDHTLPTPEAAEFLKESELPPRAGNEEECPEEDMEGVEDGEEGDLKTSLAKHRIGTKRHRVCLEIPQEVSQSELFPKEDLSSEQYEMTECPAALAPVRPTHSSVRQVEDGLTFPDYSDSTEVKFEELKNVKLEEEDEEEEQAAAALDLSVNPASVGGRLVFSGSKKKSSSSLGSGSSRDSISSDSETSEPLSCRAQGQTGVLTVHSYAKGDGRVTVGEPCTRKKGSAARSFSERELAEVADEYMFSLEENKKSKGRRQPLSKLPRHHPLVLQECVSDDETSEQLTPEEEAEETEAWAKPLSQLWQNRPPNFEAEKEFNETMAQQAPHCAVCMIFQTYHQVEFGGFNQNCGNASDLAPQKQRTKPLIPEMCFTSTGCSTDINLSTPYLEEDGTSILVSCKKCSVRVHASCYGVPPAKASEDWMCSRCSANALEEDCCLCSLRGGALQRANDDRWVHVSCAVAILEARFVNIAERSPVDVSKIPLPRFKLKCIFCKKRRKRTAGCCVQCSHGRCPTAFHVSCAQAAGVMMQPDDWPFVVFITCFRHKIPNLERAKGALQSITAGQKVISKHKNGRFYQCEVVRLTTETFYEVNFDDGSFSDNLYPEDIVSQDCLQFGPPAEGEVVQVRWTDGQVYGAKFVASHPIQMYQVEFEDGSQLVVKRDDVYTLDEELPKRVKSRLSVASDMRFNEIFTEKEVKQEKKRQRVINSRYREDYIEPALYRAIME
BAZ2B block = qHTS Assay for Inhibitors of BAZ2B; AlphaScreen BAZ2B-H3K14Ac peptide displacement; 360,000 tested, 4.4% active; Potency, µM (doses to about 114 µM), usual class: inhibitors; also: nearly all actives have a fitted effect of over 60% in size
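In this displacement format the biotinylated H3(5-23) peptide acetylated at Lys14 serves as ligand at 50 nM, with BAZ2B at 50 nM in PBS pH 7.4 containing 0.01% Tween-20. Donor and acceptor beads are 10 ug/mL final.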
HP1b binding inh = HTS for Inhibitors of HP1-beta Chromodomain Interactions with Methylated Histone Tails. Chromobox protein homolog 1 (Homo sapiens), P83916. AlphaScreen HP1-beta / biotin-H3K9me3 peptide binding. Potency, µM (series often up to 114 µM), actives largely listed as inhibitors. 390,000 tested, 0.56% active; also: nearly all actives have a fitted effect of over 70% in size
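AlphaScreen: HP1-beta (50 nM) preformed 30 min with biotin-H3(1-18)K9me3 peptide (50 nM) in PBS pH 7.4, 0.01% Tween-20. Compound added for 30 min at RT, then streptavidin donor/nickel chelate acceptor beads (10 ug/mL) for 30 min.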
Numbers stand for hits; - = inactive; ? = inconclusive; . = no result shown; [ ] = another dose, or the depositor's remark. Calls follow the shape of the dose curve; as a rule, active = well fitted curve in the direction sought with a large enough effect; inconclusive = small, poorly fitted or top-dose-only effect, or another doubt; inactive = no such curve, though single readings can be large; an effect the other way counts as inactive or inconclusive.

SMILES	Sfp inh	G9a block	JMJD2A Tudor	BAZ2B block	HP1b binding inh
CC1CCN(C(=O)CN2CCSc3ccccc32)CC1	.	-[12.7 µM]	-	-	-
Cc1ccccc1-c1nn2c(-c3ccccc3)nnc2s1	56µM	-[12.7 µM]	-	-	-
COc1ccccc1OC(C)C(=O)Nc1cccc(-c2nc3ccccc3s2)c1 (configuration not stated)	.	8.9µM	-	-	-
O=C(c1ccc(CSc2ccc(Cl)cc2)cc1)N1CCCC1	-	-	-	-	-
CCn1cc(C(=O)NCc2ccccn2)c(=O)c2cc(F)c(N3CCN(C)CC3)cc21	-	0.447µM	-	-	-
CSc1ccc(/C=N/Nc2nc(C)cc(=O)[nH]2)cc1	56µM	-	?	-	-
CCn1ccc2cc(S(=O)(=O)N3CCC(C(=O)NCCc4ccc(SC)cc4)CC3)ccc21	.	-	-	-	-
Cc1ccc(CNC(=O)COC(=O)c2cncc(Br)c2)cc1	-	?	-	-	-
O=S(=O)(Nc1cc(F)ccc1F)c1ccc2[nH]c3c(c2c1)CCCCC3	.	?	?	40µM	-
CON(C)S(=O)(=O)c1ccc2c(c1)N(Cc1ccc(C)cc1)C(=O)C1CCCN21 (configuration not stated)	-	25µM	-	-	-
N#CC(C#N)=C1C=CC=CN1/C(=C\c1ccccc1)C(=O)c1cccs1	2.2µM	1.1µM	?	-	-
COc1ccc(CNc2ccccc2SC)cc1OC	56µM	10µM	79µM	?	-
COc1ccc(S(=O)(=O)Oc2cccc(/C=N/N=C3/NC(=O)C(CC(=O)O)S3)c2)cc1 (configuration not stated)	-	.	-	?	-
COc1ccc(-n2ncc3c2ncn2nc(-c4ccc(Cl)cc4Cl)nc32)cc1	.	-	-	-	-
COc1cccc(NC(=O)C2C3C=CC4(O3)C2C(=O)N(CCCN2CCCCC2)C4C(=O)NC2CCCCC2)c1 (configuration not stated)	-	-[12.7 µM]	-	?	-
COc1ccc(OC)c(CNc2ncc(-c3cccc([N+](=O)[O-])c3)n2C)c1	?	28.2µM	44.7µM	50.1µM	14.1µM
Cc1cc(O)c(C(=O)/C=C/c2ccccc2O)c(=O)o1	-	50µM	?	?	-
COc1ccc(CNC(=O)C2CCC(CNS(=O)(=O)c3cccs3)CC2)cc1 (configuration not stated)	-	-	-	-	-
Cc1c(C(=O)NC2CC2)oc2ccccc12	.	-[12.7 µM]	-	-	-
C=CCc1cc(Cl)ccc1OCCOCCN(C)C	-	7.9µM	3.5µM	50µM	?
Cc1[nH]n(-c2ccccc2)c(=O)c1/C=N/N(c1ccccc1)c1ccccc1	-	-[0.501 µM]	40µM	?	?
COc1ccccc1CCNC(=O)CSc1nnc2ccc(-c3ccncc3)nn12	-	50.1µM	-[11.4 µM]	-	-
COc1cccc(CN2CCN(C(=O)c3cccs3)CC2)c1OC	-	-	-	.	-
C#CCOCCOCCOCCNc1nc(N2CCN(C(=O)C([C@@H](C)O)n3cc([C@@H](N)CCCCN)nn3)CC2)nc(N2CCN(C(=O)[C@H](CC(N)=O)n3cc([C@@H](N)C(C)C)nn3)CC2)n1 (some centres not stated)	.	.	?	.	-
O=C(Cc1ccc(F)cc1)Nc1ccc(Cl)cn1	-	.	-	-	-
SMILES	Sfp inh	G9a block	JMJD2A Tudor	BAZ2B block	HP1b binding inh
O=C(C1=C(O)C(=O)N(CC2CCCO2)C1c1ccccc1[N+](=O)[O-])c1ccco1 (configuration not stated)	-	35µM	-	-	-
Cc1nc2sc(C(c3ccc(F)cc3)N3CCOCC3)c(O)n2n1 (configuration not stated)	-	-[12.7 µM]	-	-	-
CCOCc1nnc(NC(=O)c2ccc(OC)cc2)s1	-	-	-	-	-
CC(C)N(CC(N)=O)c1ccc(S(=O)(=O)N2CCCC2)cn1	.	-	-	-	-
CC1CCc2c(sc(Nc3nc4c(F)cccc4s3)c2C(N)=O)C1 (configuration not stated)	25µM	10µM	?	-	-
COc1ccc(N(C(=O)c2ccn[nH]2)C(C(=O)NC(C)(C)C)c2ccc(F)cc2)cc1 (configuration not stated)	-	-	-	-	-
Cc1ccc(CN2CCNC(=O)C2CC(=O)O)cc1 (configuration not stated)	-	15.8µM	-	-	-
Cc1ccc(-c2nc(CS(=O)CC(=O)NCCc3ccc(Cl)cc3)c(C)o2)cc1 (configuration not stated)	.	-	-	?	-
O=C(c1ccccc1)N1CCCC(C(=O)N2CCN(c3ccccc3)CC2)C1 (configuration not stated)	-	?	50µM	-	-
COc1ccc(OCC(=O)OCc2cc(=O)n3cc(C)sc3n2)cc1	.	-	-	-	-
Cc1ccc(NC(=O)Cn2nnc(C(=O)NCCc3ccccc3)c2N)c(C)c1	-	-	11µM	?	-
CC(=O)c1ccc(N2CCN(C(=O)C3CCC3)CC2)cc1	89µM	?	-	-	-
CCCn1c2ccccc2c2cnn(CC(=O)NCCCN3CCCC(C)C3)c(=O)c21 (configuration not stated)	-	-	-	-	-
CC(C)c1ccc(NC2CCCN(C(=O)c3ccccc3-c3ncc[nH]3)C2)cc1 (configuration not stated)	-	45µM	?	56µM	-
COc1ccc(S(=O)(=O)N2CCOCC2)cc1C(=O)Nc1ccc(N2CCCCCC2)cc1	.	.	10µM	.	?
NS(=O)(=O)c1ccc(S(=O)(=O)N2CCN(c3nc(-c4ccccc4)nc4ccccc34)CC2)cc1	.	.	-	.	-
O=C(c1ccc(Cn2c(=S)[nH]c3cc4c(cc3c2=O)OCO4)cc1)N1CCN(c2ccccc2)CC1	-	-	-	-	-
CCCn1cc([C@@H]2C[C@H]3CN(Cc4cccc(Cl)c4)C(=O)[C@]34CCCN24)c(C)n1	-	-	-	-	-
COc1ccc(CNC(=O)c2cccs2)cc1	-	-	-	-	-
CCCN(C(=O)CCCSc1nc2ccccc2[nH]1)c1c(N)n(Cc2ccccc2)c(=O)[nH]c1=O	.	-	-	-	-
O=C(O)c1cccc(Sc2ccc(Br)cc2C(=O)O)c1	.	-[2.33 µM]	-	-	-
CCc1ccc(N2CC(C)Cn3c2nc2c3c(=O)n(CC(=O)O)c(=O)n2C)cc1 (configuration not stated)	.	-	-	-	-
CSc1ccc(CCNC(=O)c2ccc(-n3c(C)cc4c3CCCC4)cc2)cc1	.	-	-	-	-
COc1cc(C(=O)N(Cc2cccnc2)c2nc3cc(C)c(C)cc3s2)cc(OC)c1OC	.	-	-	-	-
CC(=O)c1ccc(N2CCN(C(=S)NCc3ccco3)CC2)cc1	-	56µM	-	-	-
Cc1ccc(S(=O)(=O)C(CNC(=O)COc2ccc(Cl)cc2)c2ccco2)cc1 (configuration not stated)	.	-	-	-	-
C/C(=N\Nc1ccc(Cl)cc1)c1ccccn1	-	3.5µM	?	?	-

Assay outcomes: PubChem BioAssay, National Center for Advancing Translational Sciences (NCATS)
